Experimental data from the supplement of paper PMC7726561.
Over roughly 1,400 sequences, “thermal melting temperature (Tm) of peptide-HLA complex” has its median near 60; the lowest 2% begin near 45. Shown is part of a subset that was picked to be rich in the lowest values.

B1: unnamed (peptide)
chain: VARPLSTAL
B2: unnamed (peptide)
chain: HPVVSSVPL
B3: unnamed (peptide)
chain: RPYGVGLLI
B4: unnamed (peptide)
chain: IPSIRNGIL
B5: unnamed (peptide)
chain: SPRTPVSPVKF
B6: unnamed (peptide)
chain: SPRAPVSPLKF
B7: unnamed (peptide)
chain: WPHPPGPFL
B8: unnamed (peptide)
chain: SPIYISRII
B9: unnamed (peptide)
chain: RPFERTITM
B10: unnamed (peptide)
chain: QPATPGLGM
B11: unnamed (peptide)
chain: APSGTRVVQVL
B12: unnamed (peptide)
chain: KPRPIIPML
B13: unnamed (peptide)
chain: IPTKKSQVF
B14: unnamed (peptide)
chain: YPFFRGVTI
B15: unnamed (peptide)
chain: HPRAPVLL
B16: unnamed (peptide)
chain: TPEEVRLPL
B17: unnamed (peptide)
chain: RPTGGVGAV
B18: unnamed (peptide)
chain: SPANLPAVL
B19: unnamed (peptide)
chain: FPRAPSTSDSV
B20: unnamed (peptide)
chain: TPLGTRSGL
B21: unnamed (peptide)
chain: SPNLRLLDL
B22: unnamed (peptide)
chain: LPSPSPRISL
B23: unnamed (peptide)
chain: GSISRIYL
B24: unnamed (peptide)
chain: NVRPPNTAL
B25: unnamed (peptide)
chain: APYSRPKQL
B26: unnamed (peptide)
chain: APRGTGIVSA
B27: unnamed (peptide)
chain: IPRGADNLVAI
B28: unnamed (peptide)
chain: VPRPPSLLATL
B29: unnamed (peptide)
chain: FPQHTIASL
B30: unnamed (peptide)
chain: GPRNVLLFL
B31: unnamed (peptide)
chain: TPQQGAQTSL
B32: unnamed (peptide)
chain: TPQGFRSTL
B33: unnamed (peptide)
chain: YLRDTLLAL
B34: unnamed (peptide)
chain: VPEVTKPSL
B35: unnamed (peptide)
chain: SPRPALPALL
B36: unnamed (peptide)
chain: APILRARLLPL
B37: unnamed (peptide)
chain: YPKRPLLGL
B38: unnamed (peptide)
chain: YIDEGRLVL
B39: unnamed (peptide)
chain: GPRSSLRVL
B40: unnamed (peptide)
chain: FPRSVVEFL
B41: unnamed (peptide)
chain: LPTSPGPAL
B42: unnamed (peptide)
chain: LPAPKGPAL
B43: unnamed (peptide)
chain: KPNHTLVLL
B44: unnamed (peptide)
chain: RPADSMLNVL
B45: unnamed (peptide)
chain: RPAPLVQQL
B46: unnamed (peptide)
chain: APREHPFVL
B47: unnamed (peptide)
chain: LPRTIFPTSTI
B48: unnamed (peptide)
chain: LPHSATVTL
B49: unnamed (peptide)
chain: DPMKARVVL
B50: unnamed (peptide)
chain: IPKLPAVSF
B51: unnamed (peptide)
chain: QPRSPGPDYSL
B52: unnamed (peptide)
chain: RPKALTQVL
B53: unnamed (peptide)
chain: SPLVSRLTLY
B54: unnamed (peptide)
chain: SPLVSRLTL
B55: unnamed (peptide)
chain: RPQLKGVVL
B56: unnamed (peptide)
chain: SPLPSPSAM

Molecular target: HLA-B*07:02
Test: thermal melting temperature (Tm) of peptide-HLA complex; higher = more thermostable pHLA complex
Details: C1R-B*07:02
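Note: lysates heated 10 min at 37–73 °C, complexes pulled down with pan-HLA I antibody, peptide signal by DIA-MS relative to 37 °C, Tm where half the complex is unfolded.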

Sequence | thermal melting temperature [°C]
B54 | 61.4
B9 | 56.5
B43 | 59.2
B3 | 59
B56 | 63.8
B50 | 63.1
B32 | 60
B13 | 58.9
B52 | 61
B44 | 62
B30 | 55.1
B2 | 57.8
B24 | 56.8
B22 | 60.6
B41 | 40.6
B21 | 63.4
B25 | 61.5
B14 | 61.8
B19 | 57.1

Sequence | thermal melting temperature [°C]
B49 | 49.3
B38 | 51.6
B47 | 62.8
B46 | 61
B26 | 57.4
B36 | 47.3
B7 | 62.3
B51 | 57.7
B18 | 62.6
B10 | 57
B12 | 60.7
B17 | 54.3
B20 | 55.6
B11 | 41.4
B40 | 62
B6 | 59.5
B28 | 62.9
B16 | 62.1
B35 | 60.2

Sequence | thermal melting temperature [°C]
B23 | 41.4
B27 | 61.8
B42 | 57.9
B45 | 58.3
B53 | 41.1
B48 | 60.7
B39 | 58.9
B31 | 40.5
B1 | 59.6
B37 | 61.3
B4 | 62.8
B15 | 59.5
B34 | 57.6
B5 | 59.3
B55 | 61.1
B29 | 58.7
B8 | 58.8
B33 | 53.6
